{"source": "PubChem BioAssay (NCATS)", "note": "Where “and” joins values, the source holds several entries; their conditions need not be identical. Equal entries are not always repeated. Inconclusive results are not listed. Calls of active or inactive are those of the source. The call rests on the fitted dose curve; in most records, active means well fitted curve in the direction sought with a large enough effect; inconclusive means small, poorly fitted or top-dose-only effect, or another doubt; inactive means no such curve, though single readings can be large; an effect the other way counts as inactive or inconclusive. On the % scale 0 is the no-effect control and ±100 the full control effect; potency means the concentration at half of the fitted maximal effect."}
{"target": "Flap endonuclease 1 (Homo sapiens) (UniProt P39748)", "sequence (P39748 whole entry, looked up)": "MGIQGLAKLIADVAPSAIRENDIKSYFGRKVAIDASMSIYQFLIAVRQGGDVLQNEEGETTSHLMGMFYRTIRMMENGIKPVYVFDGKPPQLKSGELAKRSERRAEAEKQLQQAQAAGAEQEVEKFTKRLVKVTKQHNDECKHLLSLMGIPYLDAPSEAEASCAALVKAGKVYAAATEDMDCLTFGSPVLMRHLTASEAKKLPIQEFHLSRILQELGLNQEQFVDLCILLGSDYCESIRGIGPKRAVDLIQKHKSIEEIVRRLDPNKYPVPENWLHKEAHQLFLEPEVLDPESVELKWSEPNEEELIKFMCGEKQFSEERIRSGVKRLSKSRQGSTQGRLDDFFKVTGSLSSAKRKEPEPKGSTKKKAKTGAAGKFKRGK", "assay": "qHTS Validation Assay for the Inhibitors of Human Flap endonuclease 1 (FEN1) (AID 488816)", "conditions": "FEN1 nuclease activity, fluorogenic DNA substrate; series mostly up to 57.1 µM; activity, negative = inhibition: at the top concentration", "summary_of_the_method": "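Enzyme reagent 10 nM; cpds pinned; 15 min RT preinc.; substrate 50 nM final; reads t=0 and 15 min; no-enzyme buffer wells as neg. control; normalized data, 4-parameter Hill fit.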"}
{"smiles": "C=C1C[C@@]23CC[C@H]4[C@@](C)(CCC[C@@]4(C)C(=O)OC4OC(CO)C(O)C(O)C4O)[C@@H]2CC[C@]1(OC1OC(CO)C(O)C(O)C1OC1OC(CO)C(O)C(O)C1O)C3", "note": "(stereo partly drawn)", "activity, negative = inhibition": "-10.4% (inactive)"}
{"smiles": "N#CC(=C(\\N)Sc1ccccc1N)/C(C#N)=C(/N)Sc1ccccc1N", "activity, negative = inhibition": "-14.7% (inactive)"}
{"smiles": "CCCCCCC(=O)OC1CC(C)(C)NC(C)(C)C1", "activity, negative = inhibition": "0.395% (inactive)"}
{"smiles": "OC1(c2ccc(Cl)cc2)CCN(Cc2c[nH]c3ccccc23)CC1", "activity, negative = inhibition": "-3.16% (inactive)"}
{"smiles": "NCCNS(=O)(=O)c1cccc2c(Cl)cccc12", "activity, negative = inhibition": "-10.3% (inactive)"}
{"smiles": "COc1cc(/C=C(\\C#N)C(=O)Nc2nnc(C(F)(F)F)s2)ccc1OCc1ccc(C(F)(F)F)cc1C(F)(F)F", "activity, negative = inhibition": "-28.1% (inactive)"}
{"smiles": "CN(CC[C@@H](Oc1ccc(C(F)(F)F)cc1)c1ccccc1)CC(=O)O", "activity, negative = inhibition": "-1.9% (inactive)"}
{"smiles": "OC[C@H]1O[C@H](n2cnc3c(N[C@H]4CCC[C@@H]4O)ncnc32)[C@H](O)[C@@H]1O", "activity, negative = inhibition": "-25.6% (inactive)"}
{"smiles": "C[C@]12C=CC(=O)C=C1CC[C@@H]1C2=CC[C@]2(C)[C@@H](C(=O)CN3CCN(c4cc(N5CCCC5)nc(N5CCCC5)n4)CC3)CC[C@@H]12", "activity, negative = inhibition": "-8.55% (inactive)"}
{"smiles": "CCc1ccc2c(-c3cccc(Cl)c3)nc(=O)n(CC)c2n1", "activity, negative = inhibition": "-10.6% (inactive)"}
{"smiles": "NC(=Nc1ccccc1)NC(=O)c1nc(Cl)c(N)nc1N", "activity, negative = inhibition": "-12.9% (inactive)"}
{"smiles": "C[C@H]1CC2C3CCC4=CC(=O)C=C[C@]4(C)[C@@]3(Cl)[C@@H](O)C[C@]2(C)[C@@]1(O)C(=O)CO", "note": "(stereo partly drawn)", "activity, negative = inhibition": "-8.45% (inactive)"}
{"smiles": "O=C1NC(=O)c2cc(Nc3ccccc3)c(Nc3ccccc3)cc21", "activity, negative = inhibition": "-19.4% (inactive)"}
{"smiles": "CC[n+]1c(/C=C/C=C2/N(C)c3ccccc3C2(C)C)sc2ccccc21", "Potency": "26.7 µM (active)"}
{"smiles": "CSc1nc(N)c2ncn([C@@H]3O[C@H](COP(=O)(O)OP(=O)(O)O)C(O)[C@H]3O)c2n1", "note": "(stereo partly drawn)", "activity, negative = inhibition": "-2.35% (inactive)"}
{"smiles": "COc1ccc(CCn2nnnc2C2(c3ccc(C)cc3)CC2)cc1", "activity, negative = inhibition": "-14.5% (inactive)"}
{"target": "M-phase phosphoprotein 8 (Homo sapiens) (UniProt Q99549)", "sequence (Q99549 whole entry, looked up)": "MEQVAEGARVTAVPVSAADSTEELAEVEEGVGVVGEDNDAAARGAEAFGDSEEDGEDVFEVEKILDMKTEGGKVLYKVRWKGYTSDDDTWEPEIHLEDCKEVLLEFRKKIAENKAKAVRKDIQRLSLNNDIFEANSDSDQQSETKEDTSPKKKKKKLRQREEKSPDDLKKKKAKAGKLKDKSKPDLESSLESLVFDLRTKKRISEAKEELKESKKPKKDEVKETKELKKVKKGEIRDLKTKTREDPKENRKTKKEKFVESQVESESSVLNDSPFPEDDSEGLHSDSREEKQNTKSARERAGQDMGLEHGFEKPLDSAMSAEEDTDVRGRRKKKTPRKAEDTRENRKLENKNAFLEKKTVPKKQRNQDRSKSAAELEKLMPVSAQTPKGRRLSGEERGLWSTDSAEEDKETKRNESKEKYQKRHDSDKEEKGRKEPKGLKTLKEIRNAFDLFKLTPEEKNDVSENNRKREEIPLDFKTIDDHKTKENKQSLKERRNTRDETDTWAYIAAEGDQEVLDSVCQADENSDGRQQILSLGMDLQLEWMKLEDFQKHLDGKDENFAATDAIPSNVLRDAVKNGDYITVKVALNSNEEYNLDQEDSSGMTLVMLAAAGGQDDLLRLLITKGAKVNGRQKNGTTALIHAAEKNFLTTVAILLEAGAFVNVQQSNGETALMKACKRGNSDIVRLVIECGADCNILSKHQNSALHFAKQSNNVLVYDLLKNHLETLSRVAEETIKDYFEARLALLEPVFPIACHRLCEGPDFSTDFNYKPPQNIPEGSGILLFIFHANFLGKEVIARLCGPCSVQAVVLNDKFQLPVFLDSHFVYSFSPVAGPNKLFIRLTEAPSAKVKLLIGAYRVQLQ", "assay": "qHTS Validation Assay for Inhibitors for MPP8 Chromodomain Interactions with Methylated Histone Tails (AID 488949); further: nearly all actives have a fitted effect of over 55% in size; on activity change, negative = inhibition: top concentration of the series differs between compounds", "conditions": "AlphaScreen MPP8 binding to H3K9me3 peptide; series mostly up to 57.1 µM; activity change, negative = inhibition: at the top concentration", "summary_of_the_method": "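AlphaScreen proximity signal from streptavidin donor and Ni-chelate acceptor beads (10 ug/mL each) reported binding of MPP8 to trimethyl-K9 H3(1-18) peptide, both at 50 nM. The complex formed 30 min before a 30 min compound exposure at room temperature, in PBS pH 7.4.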"}
{"smiles": "O=C1Cc2c([nH]c3ccc(Br)cc23)-c2ccccc2N1", "Potency": "inactive"}
{"smiles": "Cn1cc(C(F)(F)F)nc1-c1ccc(OCC(O)CNCCOc2ccc(O)c(C(N)=O)c2)cc1", "note": "(stereo not drawn)", "activity change, negative = inhibition": "-1.31% (inactive)"}
{"smiles": "CC1CNCCN1S(=O)(=O)c1cccc2cnccc12", "note": "(stereo not drawn)", "Potency": "inactive"}
{"smiles": "C[C@](Cc1ccc(O)c(O)c1)(NN)C(=O)O", "activity change, negative = inhibition": "-1.83% (inactive)"}
{"smiles": "CN1Cc2sccc2C(c2ccc(O)c(O)c2)C1", "note": "(stereo not drawn)", "activity change, negative = inhibition": "-5.05% (inactive)"}
{"smiles": "Nc1ccc(-c2ccc3ccccc3n2)cc1", "Potency": "inactive"}
{"smiles": "CC(O)C(O)[C@H]1CNc2nc(N)[nH]c(=O)c2N1", "note": "(stereo partly drawn)", "activity change, negative = inhibition": "22.2% (inactive)"}
{"smiles": "CNCCc1cnc(CCC(c2ccccc2)c2ccccc2)[nH]1", "activity change, negative = inhibition": "-4.98% (inactive)"}
{"smiles": "Oc1cc2c(cc1O)C(c1ccccc1)CNCC2", "note": "(stereo not drawn)", "activity change, negative = inhibition": "-5.39% (inactive)"}
{"smiles": "O=C(O)/C(=C/c1c(C(=O)O)[nH]c2cc(Cl)cc(Cl)c12)c1ccccc1", "Potency": "inactive"}
{"smiles": "Nc1nc2c(nc(Br)n2C2OC3COP(=O)(O)O[C@@H]3C2O)c(=O)[nH]1", "note": "(stereo partly drawn)", "activity change, negative = inhibition": "-1.28% (inactive)"}
{"smiles": "Nc1nc2c(cnn2CCc2ccccc2)c2nc(-c3ccco3)nn12", "activity change, negative = inhibition": "-0.902% (inactive)"}
{"smiles": "N#Cc1cc([N+](=O)[O-])c2sc(C(N)=O)[n+]([O-])c2c1", "activity change, negative = inhibition": "-2.21% (inactive)"}
{"smiles": "CCCCCCCCCC(=O)NC(CN1CCOCC1)[C@H](O)c1ccccc1", "note": "(stereo partly drawn)", "Potency": "inactive"}
{"smiles": "O=C(O)C1=CCCNC1", "Potency": "inactive"}
{"smiles": "CCCCCCCCCCC(C)(C)C(=O)Nc1c(OC)cc(OC)cc1OC", "activity change, negative = inhibition": "17.7% (inactive)"}
{"smiles": "CC[C@H](NC(=O)c1c(C)c(-c2ccccc2)nc2ccccc12)c1ccccc1", "Potency": "inactive"}
{"smiles": "C=C1C[C@@]23CC[C@H]4[C@@](C)(CCC[C@@]4(C)C(=O)OC4OC(CO)C(O)C(O)C4O)[C@@H]2CC[C@]1(OC1OC(CO)C(O)C(O)C1OC1OC(CO)C(O)C(O)C1O)C3", "note": "(stereo partly drawn)", "activity change, negative = inhibition": "9.45% (inactive)"}
{"smiles": "N#CC(=C(\\N)Sc1ccccc1N)/C(C#N)=C(/N)Sc1ccccc1N", "activity change, negative = inhibition": "-4.79% (inactive)"}
{"smiles": "NCCNS(=O)(=O)c1cccc2c(Cl)cccc12", "Potency": "inactive"}
{"smiles": "COc1cc(/C=C(\\C#N)C(=O)Nc2nnc(C(F)(F)F)s2)ccc1OCc1ccc(C(F)(F)F)cc1C(F)(F)F", "activity change, negative = inhibition": "9.8% (inactive)"}
{"smiles": "CN(CC[C@@H](Oc1ccc(C(F)(F)F)cc1)c1ccccc1)CC(=O)O", "activity change, negative = inhibition": "7.16% (inactive)"}
{"smiles": "OC[C@H]1O[C@H](n2cnc3c(N[C@H]4CCC[C@@H]4O)ncnc32)[C@H](O)[C@@H]1O", "activity change, negative = inhibition": "4.8% (inactive)"}
{"smiles": "CCc1ccc2c(-c3cccc(Cl)c3)nc(=O)n(CC)c2n1", "activity change, negative = inhibition": "-0.958% (inactive)"}
{"smiles": "O=C1Nc2ccc(I)cc2/C1=C/c1cc(Br)c(O)c(Br)c1", "Potency": "14.1 µM (active) and 9.47 µM (active)"}
{"smiles": "NC(=Nc1ccccc1)NC(=O)c1nc(Cl)c(N)nc1N", "activity change, negative = inhibition": "2.03% (inactive)"}
{"smiles": "C[C@H]1CC2C3CCC4=CC(=O)C=C[C@]4(C)[C@@]3(Cl)[C@@H](O)C[C@]2(C)[C@@]1(O)C(=O)CO", "note": "(stereo partly drawn)", "activity change, negative = inhibition": "-4.63% (inactive)"}
